# Assay results published in PubChem BioAssay AID504915 (The Scripps Research Institute Molecular Screening Center, 2011).
# The other results are listed elsewhere or left out. Calls of active or inactive are those of the source. Cut-off read from the data, not from the text of the source: active = activation above about 17%; inactive = the rest.
# Target: 5-hydroxytryptamine receptor 5A (Homo sapiens) (UniProt P47898)
# Assay: HTR5A agonists, retest of hits, confirmation, cell-based, luminescence (AID 504915);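 note: 0% = cells with vehicle only and 100% = full reference agonist response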
# Settings: HTR5A agonist cell assay, at 9.3 µM, hits give high values
# Sequence of 5-hydroxytryptamine receptor 5A (Homo sapiens) (P47898 whole entry, looked up): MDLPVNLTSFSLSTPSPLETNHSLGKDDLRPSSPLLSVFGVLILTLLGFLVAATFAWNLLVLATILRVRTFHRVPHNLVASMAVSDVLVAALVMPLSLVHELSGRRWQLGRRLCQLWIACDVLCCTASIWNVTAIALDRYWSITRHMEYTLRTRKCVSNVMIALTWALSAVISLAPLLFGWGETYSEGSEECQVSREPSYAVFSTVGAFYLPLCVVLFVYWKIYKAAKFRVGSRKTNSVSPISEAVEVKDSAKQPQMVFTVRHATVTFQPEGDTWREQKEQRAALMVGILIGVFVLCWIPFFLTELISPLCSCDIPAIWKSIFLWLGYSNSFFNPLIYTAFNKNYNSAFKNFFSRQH
row,SMILES,activation
1,COc1cccc(/C=N/NC(=O)c2[nH]nc3c2CCc2ccccc2-3)c1O,-2.75% (inactive)
2,CC(C)CC(=O)N/C(N)=N/c1nc2ccccc2s1,-0.51% (inactive)
3,CN1c2ccc(C=O)c3c(C=O)ccc(c23)N(C)C1(C)C,-0.75% (inactive)
4,Cc1ccc(CN2CCN(Cc3ccc(OCCO)cc3)CC2CCO)o1 (stereo not given),2.89% (inactive)
5,O=C(CNCc1ccco1)Nc1cc(S(=O)(=O)N2CCOCC2)ccc1N1CCCC1,-0.44% (inactive)
6,c1cc(-c2nn[nH]n2)ccc1CN1CCCCC1,-1.04% (inactive)
7,Cc1ccc(CCC(=O)Nc2ncc(Cc3cc(Cl)ccc3Cl)s2)o1,29.1% (active)
8,COc1ccccc1S(=O)(=O)NCc1ccc(C(=O)N(C)Cc2ccc(F)cc2)cc1,-2.33% (inactive)
9,CCOC(=O)c1cnc2sccn2c1=O,5.5% (inactive)
10,CC(NC(=O)c1cc(-c2ccccc2)on1)c1ccccc1 (stereo not given),-0.01% (inactive)
11,COc1ccc(S(=O)(=O)N2CCN(CC(=O)N3c4ccccc4CC3C)CC2)cc1OC (stereo not given),5.85% (inactive)
12,COc1cccc(OCC(=O)Nc2ccccc2C(N)=O)c1,26.9% (active)
13,O=C(CC(O)(C(F)(F)F)C(F)(F)F)Nc1ccc(Cl)c(Cl)c1,-1.59% (inactive)
14,COc1ccc(-c2ocnc2C(=O)Nc2ccc3c(c2)CCC3)cc1,-0.96% (inactive)
15,Cc1c(C(=O)OCC(=O)N2CCCC2=O)oc2ccccc12,3.43% (inactive)
16,O=C(c1cccnc1)N(c1cc2sc(=O)oc2c2ccccc12)S(=O)(=O)c1ccccc1,2.35% (inactive)
17,CC1(C)C2CCC1(CS(=O)(=O)NCCc1c[nH]c3ccccc13)C(=O)C2 (stereo not given),35.4% (active)
18,Cc1ccccc1CN1CCN(CC(=O)NCc2ccccn2)C1=O,3.7% (inactive)
19,CC(C)OC(=O)c1c(NC(=O)c2ccco2)sc2c1CCCC2,0.39% (inactive)
20,c1ccc(-n2nc3ccccc3n2)cc1,1.33% (inactive)
21,COC(=O)c1cc(C(=O)OCC(=O)Nc2cc(C)on2)cc([N+](=O)[O-])c1,1.23% (inactive)
22,Cc1c(C(=O)OCC(=O)N(CCC#N)c2ccccc2)oc2c1ccc1ccccc12,61.4% (active)
23,CCN(CC(=O)Nc1cccc(S(=O)(=O)N2CCCCC2)c1)Cc1ccccc1,1.96% (inactive)
24,CNc1nnc(-c2ccco2)s1,0.94% (inactive)
25,O=C(OC12CC3CC(CC(C3)C1)C2)c1ccc(NCc2cc(O)ccc2O)cc1,7.13% (inactive)
